Measured values reported in PubChem BioAssay (Tox21).
Records with an inconclusive call do not appear. Activity calls are given as the source filed them. Unless noted, the call rests on the fitted dose curve; in most records, active means well fitted curve in the direction sought with a large enough effect in the repeat runs; inconclusive means weak or mixed curves; inactive means no such curve, though single readings can be large; an effect the other way counts as inactive or inconclusive.

Legend:
[1] = qHTS assay to identify aromatase inhibitors - cell viability counter screen (AID 743084);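 further: cells stimulated with testosterone during compound exposure; nearly all actives have a fitted effect of over 55% in size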
[2] = target: Aryl hydrocarbon receptor (Homo sapiens) (UniProt P35869); assay: qHTS assay to identify small molecule that activate the aryl hydrocarbon receptor (AhR) signaling pathway (AID 743085);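 further: HG2L7.5c1 human HepG2 liver cells with stably integrated DRE-driven firefly reporter; series mostly up to about 70 µM; nearly all actives have a fitted effect of over 15% in size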
Summary of the method: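 HepG2 cells (HG2L7.5c1) stably carrying a firefly luciferase reporter driven by 20 dioxin responsive elements were exposed to compound for 24 h at 37C after a 5 h settling period; luminescence rise (ONE-Glo) indicated activation.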

[3] = qHTS assay to identify small molecule that activate the aryl hydrocarbon receptor (AhR) signaling pathway - cell viability counter screen (AID 743086);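 further: HepG2 liver cells carrying the AhR DRE luciferase reporter; series mostly up to about 70 µM; nearly all actives have a fitted effect of over 45% in size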
Summary of the method: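 HepG2-AhR-luc (HG2L7.5c1) cells, 4000/well, treated 24 h at 37 C with compound; viability measured as CellTiter-Fluor fluorescence after 30 min in the same wells as the luciferase read.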

[4] = target: Peroxisome proliferator-activated receptor gamma (Homo sapiens) (UniProt P37231); assay: qHTS assay to identify small molecule antagonists of the peroxisome proliferator-activated receptor gamma (PPARg) signaling pathway (AID 743191; calls by dose curve; further: series mostly up to about 63 µM; nearly all actives have a fitted effect of over 30% in size)
Summary of the method: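 GeneBLAzer PPARg UAS-bla HEK293H cells, 5 h post-plating, exposed to compounds 17 h at 37C. LiveBLAzer B/G FRET substrate added for 1 h at room temperature; beta-lactamase reporter read by fluorescence intensity.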

[5] = qHTS assay for small molecule agonists of the antioxidant response element (ARE) signaling pathway (AID 743202; active means well fitted activation curve with a large enough effect in the signal ratio in the repeat runs, not every such curve was filed as active; the % refers to the signal ratio)
Summary of the method: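 HepG2 ARE-bla cells; 16 h treatment at 37 C; FRET-based beta-lactamase fluorescence read after 2 h substrate incubation at room temperature.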

[6] = qHTS assay for small molecule activators of the heat shock response signaling pathway - cell viability counter screen (AID 743209); further: nearly all actives have a fitted effect of over 50% in size
Summary of the method: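 Cytotoxicity counter screen run in parallel with the HSE beta-lactamase reporter, using the same wells. HeLa HSE-bla cells received compound for 5 h at 37 C; ATP-based CellTiter-Glo luminescence was measured after 30 min at room temperature.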

[7] = qHTS assay for small molecule activators of the heat shock response signaling pathway (AID 743210; active means well fitted activation curve with a large enough effect in the signal ratio in the repeat runs, with a control signal flat, not every such curve was filed as active; the % refers to the signal ratio;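 further: HeLa cells with beta-lactamase reporter driven by heat shock elements; series mostly up to about 63 µM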)
Summary of the method: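 Following overnight attachment, HSE-bla HeLa cells received test compounds for 5 h at 37 C; beta-lactamase activity was then detected via FRET substrate fluorescence.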

[8] = qHTS assay to identify small molecule agonists of the peroxisome proliferator-activated receptor delta (PPARd) signaling pathway - cell viability counter screen (AID 743211); further: nearly all actives have a fitted effect of over 55% in size
Summary of the method: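 PPARd-bla HEK293H cells (UAS-beta-lactamase reporter) were treated with compounds for 17 h at 37 C. Viability was then read in the same wells by CellTiter-Glo luminescence after 30 min at room temperature.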

[9] = target: Peroxisome proliferator-activated receptor delta (Homo sapiens) (UniProt Q03181); assay: qHTS assay to identify small molecule agonists of the peroxisome proliferator-activated receptor delta (PPARd) signaling pathway (AID 743212; calls by dose curve)
Summary of the method: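 Tox21 library screened in GeneBLAzer PPARd UAS-bla HEK293H cells. After compound treatment at 37 C, a FRET-based beta-lactamase substrate was applied for 2 h and fluorescence recorded.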

[10] = qHTS assay to identify small molecule antagonists of the peroxisome proliferator-activated receptor delta (PPARd) signaling pathway - cell viability counter screen (AID 743213); further: nearly all actives have a fitted effect of over 50% in size
Summary of the method: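 Cytotoxicity counter screen: CellTiter-Glo luminescence read 30 min after addition, in the same wells as the reporter assay. There, PPARd UAS-bla HEK293H cells (3000/well) were treated 17 h at 37 C with compound and 300 nM L165041.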

[11] = target: Peroxisome proliferator-activated receptor delta (Homo sapiens) (UniProt Q03181); assay: qHTS assay to identify small molecule antagonists of the peroxisome proliferator-activated receptor delta (PPARd) signaling pathway (AID 743215; active means well fitted inhibition curve with a large enough effect in the signal ratio in the repeat runs, not every such curve was filed as active; the % refers to the signal ratio;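 further: cells stimulated with agonist L165041 at 300 nM final during compound exposure; series mostly up to about 62 µM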)
Summary of the method: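 Cells: HEK293H with a UAS-driven beta-lactamase reporter responsive to PPARd. Compounds were co-added with L165041 (300 nM, final) and incubated 17 h at 37 C before a 2 h room-temperature FRET substrate step and fluorescence reading.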

[12] = qHTS assay to identify small molecule agonists of the farnesoid-X-receptor (FXR) signaling pathway - cell viability counter screen (AID 743218); further: nearly all actives have a fitted effect of over 45% in size
Summary of the method: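 Cells were seeded, left 5 h at 37 C and 5% CO2, then dosed with compound in DMSO for 16 h. After the beta-lactamase FRET read, CellTiter-Glo was added and luminescence measured 30 min later.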

[13] = qHTS assay to identify small molecule antagonists of the farnesoid-X-receptor (FXR) signaling pathway - cell viability counter screen (AID 743221; active means well fitted cell-killing curve with a large enough effect in the repeat runs, not every such curve was filed as active; further: nearly all actives have a fitted effect of over 50% in size)
Summary of the method: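 FXR-UAS-bla HEK 293T cells were treated with test compounds plus chenodeoxycholic acid (50 uM final) for 16 h at 37 C. Cell viability in the same wells was then read as CellTiter-Glo luminescence after 30 min at room temperature.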

[14] = target: Vitamin D3 receptor (Homo sapiens) (UniProt P11473); assay: qHTS assay to identify small molecule agonists of the vitamin D receptor (VDR) signaling pathway (AID 743222; calls by dose curve)
Summary of the method: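 Cells carrying a VDR-driven beta-lactamase reporter are seeded at 2,000 per well and rested 4 h. Compounds in DMSO are added for 16 h at 37C, and FRET substrate fluorescence is measured after 2 h at room temperature.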

[15] = target: Vitamin D3 receptor (Homo sapiens) (UniProt P11473); assay: qHTS assay to identify small molecule antagonists of the vitamin D receptor (VDR) signaling pathway (AID 743223; active means well fitted inhibition curve with a large enough effect in the signal ratio in the repeat runs, not every such curve was filed as active; the % refers to the signal ratio)
Summary of the method: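 VDR-bla cells were plated, incubated 4 h at 37C, then given compound and 1alpha,25-dihydroxyvitamin D3 (3 nM final). After 16 h at 37C, LiveBLAzer B/G FRET substrate was added for 2 h at room temperature and fluorescence read.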

[16] = qHTS assay to identify small molecule antagonists of the peroxisome proliferator-activated receptor gamma (PPARg) signaling pathway - cell viability counter screen (AID 743194); further: nearly all actives have a fitted effect of over 55% in size
Summary of the method: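 Cytotoxicity counter screen in PPARg-bla HEK293H cells, same wells as reporter assay. Compounds plus 50 nM rosiglitazone (final) for 17 h at 37 C, then viability read by CellTiter-Glo luminescence.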

[17] = qHTS assay for small molecule agonists of the antioxidant response element (ARE) signaling pathway - cell viability counter screen (AID 743203; calls by dose curve; further: nearly all actives have a fitted effect of over 55% in size)
Summary of the method: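 Cytotoxicity was tested in parallel with the ARE reporter screen. ARE-bla HepG2 cells were exposed to compounds for 16 hrs, and viability was taken from CellTiter-Glo luminescence.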

[18] = target: Bile acid receptor (Homo sapiens) (UniProt Q96RI1); assay: qHTS assay to identify small molecule agonists of the farnesoid-X-receptor (FXR) signaling pathway (AID 743220; active means well fitted activation curve with a large enough effect in the signal ratio in the repeat runs, not every such curve was filed as active; the % refers to the signal ratio)
Summary of the method: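 FXR-UAS-bla HEK 293T cells carrying a UAS-driven beta-lactamase reporter were plated for 5 h at 37C/5% CO2, then exposed to DMSO-dissolved Tox21 10K compounds for 16 h at 37C. A LiveBLAzer B/G FRET substrate was loaded for 2 h at room temperature before fluorescence reading.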

[19] = target: Bile acid receptor (Homo sapiens) (UniProt Q96RI1); assay: qHTS assay to identify small molecule antagonists of the farnesoid-X-receptor (FXR) signaling pathway (AID 743217; active means well fitted inhibition curve with a large enough effect in the signal ratio in the repeat runs, not every such curve was filed as active; the % refers to the signal ratio)
Summary of the method: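 Cells carrying a UAS-driven beta-lactamase reporter (GeneBLAzer FXR-UAS-bla HEK 293T) were plated and rested 5 h at 37 °C. Compounds in DMSO were added alongside chenodeoxycholic acid agonist at 50 uM final and left 16 h at 37 °C before FRET substrate readout.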
On the % scale 0 is the no-effect control and ±100 the full control effect.

Chain of Peroxisome proliferator-activated receptor delta (Homo sapiens) (Q03181 whole entry, looked up): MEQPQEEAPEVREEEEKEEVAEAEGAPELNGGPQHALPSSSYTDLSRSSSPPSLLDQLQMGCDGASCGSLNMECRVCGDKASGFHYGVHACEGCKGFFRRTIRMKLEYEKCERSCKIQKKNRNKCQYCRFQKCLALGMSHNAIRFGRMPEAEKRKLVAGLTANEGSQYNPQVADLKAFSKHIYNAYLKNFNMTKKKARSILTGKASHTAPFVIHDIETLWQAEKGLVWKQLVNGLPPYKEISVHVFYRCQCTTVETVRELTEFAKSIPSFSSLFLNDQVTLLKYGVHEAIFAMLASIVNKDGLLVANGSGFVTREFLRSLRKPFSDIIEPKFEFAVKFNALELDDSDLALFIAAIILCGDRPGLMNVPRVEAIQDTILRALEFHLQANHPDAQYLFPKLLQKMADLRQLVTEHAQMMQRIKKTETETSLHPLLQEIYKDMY
Chain of Aryl hydrocarbon receptor (Homo sapiens) (P35869 whole entry, looked up): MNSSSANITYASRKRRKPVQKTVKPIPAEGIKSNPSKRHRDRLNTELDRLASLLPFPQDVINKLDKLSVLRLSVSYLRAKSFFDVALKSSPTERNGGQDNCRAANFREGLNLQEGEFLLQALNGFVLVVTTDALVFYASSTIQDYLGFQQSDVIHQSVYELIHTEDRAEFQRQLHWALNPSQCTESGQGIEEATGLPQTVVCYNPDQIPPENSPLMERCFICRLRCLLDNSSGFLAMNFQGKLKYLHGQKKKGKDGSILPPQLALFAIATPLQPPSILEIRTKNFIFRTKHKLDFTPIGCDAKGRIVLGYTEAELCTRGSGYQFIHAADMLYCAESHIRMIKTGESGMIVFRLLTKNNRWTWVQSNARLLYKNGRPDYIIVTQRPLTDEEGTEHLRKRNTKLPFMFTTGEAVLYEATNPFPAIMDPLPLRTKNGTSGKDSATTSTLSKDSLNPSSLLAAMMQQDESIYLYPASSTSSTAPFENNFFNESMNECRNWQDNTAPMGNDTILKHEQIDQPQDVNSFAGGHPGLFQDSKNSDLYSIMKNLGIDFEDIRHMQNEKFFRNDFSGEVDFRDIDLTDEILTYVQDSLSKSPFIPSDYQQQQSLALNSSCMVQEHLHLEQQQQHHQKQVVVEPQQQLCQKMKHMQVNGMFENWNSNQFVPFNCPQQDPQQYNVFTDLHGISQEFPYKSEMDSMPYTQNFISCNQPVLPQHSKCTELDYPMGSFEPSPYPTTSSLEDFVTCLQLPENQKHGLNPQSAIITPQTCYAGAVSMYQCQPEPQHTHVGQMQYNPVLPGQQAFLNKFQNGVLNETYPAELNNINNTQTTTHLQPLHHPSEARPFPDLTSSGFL
Chain of Bile acid receptor (Homo sapiens) (Q96RI1 whole entry, looked up): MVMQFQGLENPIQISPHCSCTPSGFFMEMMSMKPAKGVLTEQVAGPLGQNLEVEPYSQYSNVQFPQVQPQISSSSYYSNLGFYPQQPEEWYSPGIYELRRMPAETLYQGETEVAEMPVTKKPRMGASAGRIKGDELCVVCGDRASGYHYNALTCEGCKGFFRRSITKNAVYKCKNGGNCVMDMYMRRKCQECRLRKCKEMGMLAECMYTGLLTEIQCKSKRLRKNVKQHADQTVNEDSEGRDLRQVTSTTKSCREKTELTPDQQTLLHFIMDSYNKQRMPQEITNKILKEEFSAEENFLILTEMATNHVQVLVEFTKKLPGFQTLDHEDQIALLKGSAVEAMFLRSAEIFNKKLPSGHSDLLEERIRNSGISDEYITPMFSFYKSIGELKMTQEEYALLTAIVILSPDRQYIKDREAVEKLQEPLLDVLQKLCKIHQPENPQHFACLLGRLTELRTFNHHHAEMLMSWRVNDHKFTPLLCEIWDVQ
Chain of Vitamin D3 receptor (Homo sapiens) (P11473 whole entry, looked up): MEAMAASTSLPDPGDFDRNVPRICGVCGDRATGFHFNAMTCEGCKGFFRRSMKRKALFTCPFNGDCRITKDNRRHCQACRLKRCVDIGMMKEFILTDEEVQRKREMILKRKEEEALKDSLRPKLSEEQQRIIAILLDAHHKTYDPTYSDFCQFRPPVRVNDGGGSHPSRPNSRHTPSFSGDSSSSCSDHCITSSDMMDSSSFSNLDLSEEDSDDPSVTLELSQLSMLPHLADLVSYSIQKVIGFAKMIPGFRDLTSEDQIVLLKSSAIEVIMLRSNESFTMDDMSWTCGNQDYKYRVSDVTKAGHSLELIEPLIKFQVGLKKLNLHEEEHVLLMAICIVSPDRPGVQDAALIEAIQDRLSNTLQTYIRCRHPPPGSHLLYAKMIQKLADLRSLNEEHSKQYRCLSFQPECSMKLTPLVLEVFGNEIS
Chain of Peroxisome proliferator-activated receptor gamma (Homo sapiens) (P37231 whole entry, looked up): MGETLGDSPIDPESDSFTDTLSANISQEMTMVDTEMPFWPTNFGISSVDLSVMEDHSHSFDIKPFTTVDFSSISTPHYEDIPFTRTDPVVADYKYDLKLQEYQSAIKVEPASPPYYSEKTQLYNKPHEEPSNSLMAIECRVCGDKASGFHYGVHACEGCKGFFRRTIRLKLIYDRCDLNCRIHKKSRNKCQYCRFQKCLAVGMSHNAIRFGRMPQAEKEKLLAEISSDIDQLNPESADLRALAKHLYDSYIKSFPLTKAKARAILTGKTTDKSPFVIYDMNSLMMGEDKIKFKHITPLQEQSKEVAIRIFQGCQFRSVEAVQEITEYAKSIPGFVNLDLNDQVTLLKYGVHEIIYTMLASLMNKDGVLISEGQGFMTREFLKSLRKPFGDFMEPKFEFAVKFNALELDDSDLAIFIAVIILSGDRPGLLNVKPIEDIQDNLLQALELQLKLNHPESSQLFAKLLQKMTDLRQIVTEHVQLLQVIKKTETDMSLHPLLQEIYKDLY

CCOC(=O)COC(=O)c1ccccc1C(=O)OCC
inactive: Potency [1] | Potency [2] | Potency [3] | Potency [4] | Potency [5] | outcome [6] | outcome [7] | outcome [8] | outcome [9] | outcome [10] | outcome [11] | outcome [12] | outcome [13] | outcome [14] | outcome [15]

C[N+]1(CC2COC(c3ccccc3)(c3ccccc3)O2)CCCCC1 (stereo not given)
inactive: Potency [1] | Potency [2] | Potency [3] | outcome [16] | Potency [5] | outcome [17] | outcome [6] | outcome [7] | outcome [8] | outcome [9] | outcome [11] | outcome [12] | outcome [18]

CO/N=C(\C(=O)N[C@@H]1C(=O)N2C(C(=O)O)=C(CSc3nc(=O)c(O)nn3C)CS[C@H]12)c1csc(N)n1
inactive: Potency [1] | Potency [2] | Potency [3] | Potency [4] | outcome [16] | Potency [5] | outcome [8] | outcome [9] | outcome [11] | outcome [19] | outcome [12] | outcome [13] | outcome [14] | outcome [15]

Cc1ccc(C(=O)Nc2ccc(S(=O)(=O)O)c3cc(S(=O)(=O)O)cc(S(=O)(=O)O)c23)cc1NC(=O)c1cccc(NC(=O)Nc2cccc(C(=O)Nc3cc(C(=O)Nc4ccc(S(=O)(=O)O)c5cc(S(=O)(=O)O)cc(S(=O)(=O)O)c45)ccc3C)c2)c1
inactive: Potency [1] | Potency [2] | Potency [3] | Potency [4] | Potency [5] | outcome [17] | outcome [6] | outcome [7] | outcome [8] | outcome [9] | outcome [10] | outcome [11] | outcome [12] | outcome [13] | outcome [14] | outcome [15]

COc1cc(C(=O)OC(COCCC(C)C)CN2CCOCC2)cc(OC)c1OC (stereo not given)
inactive: Potency [1] | Potency [2] | Potency [3] | Potency [4] | Potency [5] | outcome [17] | outcome [6] | outcome [7] | outcome [8] | outcome [9] | outcome [11] | outcome [12] | outcome [18] | outcome [13] | outcome [14] | outcome [15]

CCCCCCCCCCCCCCCCCCO
inactive: Potency [1] | Potency [2] | Potency [3] | Potency [4] | outcome [16] | Potency [5] | outcome [17] | outcome [6] | outcome [7] | outcome [8] | outcome [9] | outcome [10] | outcome [11] | outcome [12] | outcome [13] | outcome [14] | outcome [15]

CC1CCC(CO)CC1 (stereo not given)
inactive: Potency [1] | Potency [2] | Potency [3] | outcome [16] | Potency [5] | outcome [17] | outcome [6] | outcome [7] | outcome [8] | outcome [9] | outcome [10] | outcome [11] | outcome [12] | outcome [13] | outcome [14] | outcome [15]

C[C@H]1[C@H](NC(=O)/C(=N/OC(C)(C)C(=O)O)c2csc(N)n2)C(=O)N1S(=O)(=O)O (stereo in doubt)
inactive: Potency [1] | Potency [2] | Potency [3] | outcome [16] | Potency [5] | outcome [17] | outcome [6] | outcome [7] | outcome [8] | outcome [19] | outcome [12] | outcome [18] | outcome [13]

CCCCCCCCCCCCSC
inactive: Potency [1] | Potency [2] | Potency [3] | Potency [4] | outcome [17] | outcome [6] | outcome [7] | outcome [8] | outcome [9] | outcome [10] | outcome [12] | outcome [18] | outcome [13]

CCCCOCCOC(=O)COc1cc(Cl)c(Cl)cc1Cl
inactive: Potency [1] | Potency [2] | Potency [3] | outcome [16] | Potency [5] | outcome [17] | outcome [6] | outcome [7] | outcome [8] | outcome [9] | outcome [10] | outcome [11] | outcome [12] | outcome [13] | outcome [14] | outcome [15]

c1ccc(CCc2ccccc2)cc1
inactive: Potency [1] | Potency [2] | Potency [3] | Potency [4] | outcome [17] | outcome [6] | outcome [7] | outcome [8] | outcome [9] | outcome [10] | outcome [11] | outcome [19] | outcome [12] | outcome [18] | outcome [13] | outcome [14] | outcome [15]

NC(N)=NCCN1CCCCCCC1
inactive: Potency [1] | Potency [2] | Potency [3] | activity change, negative = cytotoxicity [16] 6.29% [at 0.55 µM] | activation [5] 4.68% [at 0.756 µM] | viability change, negative = cytotoxic [17] -0.232% [at 0.756 µM] | activity change, negative = cytotoxicity [6] -20.4% [at 0.55 µM] | activation [7] -0.075% [at 0.55 µM] | activity change, negative = cytotoxicity [8] 8.58% [at 0.55 µM] | activation [9] 3.33% [at 0.55 µM] | viability change, negative = cytotoxic [10] 2.8% [at 0.575 µM] | ratio activity, negative = inhibition [11] 5.69% [at 0.575 µM] | viability change, negative = cytotoxic [12] 2.57% [at 0.55 µM] | activity change, negative = cytotoxicity [13] -1.17% [at 0.55 µM]
